This is part of a sample that, as a whole, favours compounds with a hit. Of some 83,000 tested, about 20% had one in any assay.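 How to read the values: 0–100, growth inhibition (40 = 60% inhibited); 0, no net growth; -100 to 0, cell death (-40 = 40% of starting cells died; -100 = all dead).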 Unmarked numbers belong to inactive results. Activity calls are given as the source filed them. Rule for the calls: active = growth percent below 10; inactive = the rest.

Holding throughout (assay): NCI-60 one-dose screen, 48 h (100 = growth as untreated, 0 = no growth, -100 = all killed)
Conditions in all cases: 10 µM unless noted

In test [1] the test system is BT-549 breast.
Test [2] concerns MDA-MB-435 melanoma.
Test [3] has as its system SW-620 colon.
In test [4] the test system is MCF7 breast.
Test [5] relates to HCT-116 colon.
The test system of test [6] is HCC-2998 colon.
The test system of test [7] is KM12 colon.

For the compound `CC(C)CC(NC(=O)C(CCCN=C(N)N)NC(=O)OCc1ccccc1)C(=O)NC(CNC(=O)/C=C/c1ccccc1)C(C)C` (stereo unspecified), the growth was 107% in test [1]; 97.5% in test [2]; 105% in test [3]; 91% in test [4]; 102% in test [5]; 137% in test [6]. In addition, in test [7], the growth was 105%.
For `Nc1nonc1-c1nc2ccccc2n1Cc1ccc(F)cc1`, the growth was 58% in test [1]; -39.6% (active) in test [2]; 24.7% in test [3]; 28.4% in test [4]; 30.4% in test [5]; 58.8% in test [6]. Moreover, the growth in test [7] was 30.5%.
Regarding `O=[N+]([O-])c1cccc(N=C(Nc2cccc([N+](=O)[O-])c2)c2ccccc2)c1`, the growth in test [1] is 82%; in test [2], 78.4%; in test [3], 101%; in test [4], 68.9%; in test [5], 58.1%; in test [6], 93.2%. In addition, the growth in test [7] was 84.2%.
Consider `C#CC[C@@H]1C[C@]2(C)[C@H]3CC=C4[C@H]5[C@@H](C)[C@H](C)CC[C@]5(C(=O)NCCCCCCCCN)CC[C@@]4(C)[C@]3(C)CC[C@H]2C(C)(C)[C@H]1OC(C)=O`, for which the growth in test [1] was 93.7%; in test [2] it was -62.4% (active); in test [3], -61.9% (active); in test [4], -80.4% (active); in test [5], -99.4% (active); in test [6], 58.4%.
As for `CCN(CC)CCNc1c(C)cc(CO)c(Cl)c1C`, the growth in test [1] is 104%; in test [2] it was 106%; in test [3], 105%; in test [4], 75%; in test [5], 104%; in test [6] it was 107%.
As for `N=C(N)c1ccc(-c2ccc(-c3cc(Cl)cc(Cl)c3)o2)nc1`, the growth in test [1] is 91.2%; in test [2], -78.1% (active); in test [3], -82.7% (active); in test [4], -67.1% (active); in test [5] it was -74% (active); in test [6], -41.9% (active).
Take `Cc1c(C)c(C)c([N+](=O)[O-])c([N+](=O)[O-])c1C`: the growth in test [1] is 101%; in test [2], 88.6%; in test [3] it was 106%; in test [4] it was 97%; in test [5], 109%; in test [6], 103%. Besides, the growth in test [7] was 98.1%.
Take `O=C(O)c1ccccc1N=Cc1ccccc1`: the growth was 112% in test [1]; 95.2% in test [2]; 107% in test [3]; 109% in test [4]; 101% in test [5]; 102% in test [6]. Further, the growth in test [7] was 105%.
As for `CCCCn1c(C)nc2ccc(Nc3nc(Cl)nc4nc[nH]c34)cc21`, the growth was 47.8% in test [1]; 77.2% in test [2]; 78.6% in test [3]; 76.5% in test [4]; 67.7% in test [5]; 94% in test [6].
Take `CCCCC(CCc1ccccn1)C(=O)c1ccccc1` (stereo unspecified): the growth in test [1] is 108%; in test [2], 111%; in test [3], 112%; in test [4] it was 105%; in test [5], 109%; in test [6] it was 111%. For the same compound, in test [7], the growth was 136%.
`O=C(NC1CC1)c1ccc(-c2nc3ccc4[nH]ncc4c3c3c2CCCC3)cc1`: the growth is 29.5% in test [1]; 11.5% in test [2]; 18.7% in test [3]; 38.6% in test [4]; 17% in test [5]; 51.1% in test [6]. Further, the growth in test [7] is 24.4%.
On to `Cn1c(=O)c2c3c(oc2c2ccccc21)C(=O)c1ccccc1C3=O`, for which the growth in test [1] was 77.4%; in test [2] it was 104%; in test [3], 86.2%; in test [4], 68.4%; in test [5] it was 71.7%; in test [6], 102%. Besides, the growth in test [7] is 91.5%.
As to `CN(CCO)c1ccc(N2Cc3ccccc3OC3=C2C(=O)c2c(O)ccc(O)c2C3=O)cn1`, the growth in test [1] was -73.2% (active); in test [2], -84% (active); in test [3], -51.7% (active); in test [4], -34.9% (active); in test [5] it was -85.6% (active); in test [6], -84.2% (active). In addition, in test [7], the growth is -78% (active).
`O=S(=O)(NCC[C@@H]1C[C@H]1c1ccc2ccccc2c1)c1ccc(C(F)(F)F)cc1`: the growth in test [1] was 92.5%; in test [2] it was 99.1%; in test [3] it was 98.6%; in test [4], 91.1%; in test [5], 88%; in test [6], 101%. In addition, in test [7], the growth is 95.2%.
`CCN(CC)Cc1cc(Nc2ccnc3cc(Cl)ccc23)cc(-c2ccc(Cl)cc2)c1O`: the growth was 25.4% in test [1]; 35.4% in test [2]; 12.3% in test [3]; 14.8% in test [4]; 43.4% in test [5]; 64.3% in test [6]. Also, the growth in test [7] is 34.5%.

(Values after PubChem BioAssay (NCI).)
